The values below come from PubChem BioAssay (EPA / NIEHS).

Test [1] concerns the target X-box-binding protein 1 (Homo sapiens) (UniProt P17861). Kind of test: ATG_Xbp1_CIS: Attagene CIS-FACTORIAL HepG2 Assay for human X-box Binding Protein 1 (XBP1) (AID 2282972). Particulars: HepG2 XBP1 cis-element reporter, Attagene multiplex; actives raise or lower the signal. The gist of the method:
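Multiplexed cis-reporter readout in transfected HepG2 liver cells. Exposure lasted 24 hours. Activity in either direction was fitted against DMSO as negative control and baseline.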

Test [2] can be described thus: ATG_GAL4_TRANS: Attagene TRANS-FACTORIAL HepG2 Assay for GAL4 (Internal Marker) (AID 2282976; active means hit-call score of the fitted dose curve at least 0.9, where 1 is the maximum). Particulars: HepG2 Attagene TRANS GAL4 internal marker reporter. The method in brief: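 First, HepG2 cells were transfected with reporter units under GAL4-UAS control. Next, they were treated with chemical for 24 h. Finally, RNA was reverse-transcribed, PCR-amplified, FAM-labelled and resolved by capillary electrophoresis, with induction scored against DMSO.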

Test [3] deals with Glucocorticoid receptor (Homo sapiens) (UniProt P04150). The experiment in a line: ATG_GR_TRANS: Attagene TRANS-FACTORIAL HepG2 Assay for human Glucocorticoid Receptor (GR) (AID 2282978; active means hit-call score of the fitted dose curve at least 0.9, where 1 is the maximum;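 further: activators score as hits since higher reporter transcript over DMSO is fitted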). As to conditions: HepG2 Attagene TRANS GR reporter, mRNA transcription. The method in brief: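 Readout is reporter transcript from a chimeric GR-Gal4 acting on GAL4-UAS in transfected human HepG2 liver cells after 24 h exposure, quantified by RT-PCR and capillary electrophoresis. Activation fitted upward against DMSO.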
Chain of Glucocorticoid receptor (Homo sapiens) (P04150 whole entry, looked up, the tested form may be a part): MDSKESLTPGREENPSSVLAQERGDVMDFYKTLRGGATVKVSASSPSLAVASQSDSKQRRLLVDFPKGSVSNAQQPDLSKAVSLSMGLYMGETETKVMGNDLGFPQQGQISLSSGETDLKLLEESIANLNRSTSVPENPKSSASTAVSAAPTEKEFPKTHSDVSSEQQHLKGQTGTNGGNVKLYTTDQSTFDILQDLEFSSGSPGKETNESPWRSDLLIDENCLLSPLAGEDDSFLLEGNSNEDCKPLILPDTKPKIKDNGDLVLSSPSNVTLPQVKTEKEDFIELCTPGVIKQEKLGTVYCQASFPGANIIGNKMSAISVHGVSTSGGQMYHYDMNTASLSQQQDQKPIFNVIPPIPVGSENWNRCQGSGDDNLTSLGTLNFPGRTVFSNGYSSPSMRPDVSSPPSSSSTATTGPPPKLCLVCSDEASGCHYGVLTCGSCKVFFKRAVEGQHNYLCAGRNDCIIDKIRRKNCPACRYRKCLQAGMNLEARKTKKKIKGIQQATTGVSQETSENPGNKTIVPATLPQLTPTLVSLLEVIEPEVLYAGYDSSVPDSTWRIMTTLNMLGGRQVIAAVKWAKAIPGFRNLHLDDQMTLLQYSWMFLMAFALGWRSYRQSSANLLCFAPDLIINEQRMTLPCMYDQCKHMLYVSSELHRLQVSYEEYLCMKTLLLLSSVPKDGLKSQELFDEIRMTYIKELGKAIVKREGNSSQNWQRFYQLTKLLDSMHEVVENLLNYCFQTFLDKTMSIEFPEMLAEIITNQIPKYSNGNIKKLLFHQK

Test [4] addresses Oxysterols receptor LXR-alpha (Homo sapiens) (UniProt Q13133). The experiment in a line: ATG_LXRa_TRANS: Attagene TRANS-FACTORIAL HepG2 Assay for human Liver X Receptor alpha (LXRa) (AID 2282980; active means hit-call score of the fitted dose curve at least 0.9, where 1 is the maximum). Particulars: HepG2 Attagene TRANS reporter, LXRa transactivation. The method in brief:
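Transfect HepG2 with GAL4-UAS multiplex reporter constructs (TRANS format, chimeric receptor-GAL4); treat 24 h; extract RNA, reverse-transcribe, PCR-amplify, FAM-label, HpaI-digest; resolve fragments by capillary electrophoresis. Upward response vs DMSO.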

Test [5] deals with Oxysterols receptor LXR-beta (Homo sapiens) (UniProt P55055). The experiment in a line: ATG_LXRb_TRANS: Attagene TRANS-FACTORIAL HepG2 Assay for human Liver X Receptor beta (LXRb) (AID 2282981; active means hit-call score of the fitted dose curve at least 0.9, where 1 is the maximum). As to conditions: HepG2 Attagene TRANS GAL4-LXRb reporter, mRNA. The gist of the method: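 Liver-derived HepG2 cells transfected with Gal4-responsive reporters were dosed for 24 h. Activation was scored as rise in reporter mRNA, by RT-PCR and capillary electrophoresis, above DMSO baseline.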
Chain of Oxysterols receptor LXR-beta (Homo sapiens) (P55055 whole entry, looked up, the tested form may be a part): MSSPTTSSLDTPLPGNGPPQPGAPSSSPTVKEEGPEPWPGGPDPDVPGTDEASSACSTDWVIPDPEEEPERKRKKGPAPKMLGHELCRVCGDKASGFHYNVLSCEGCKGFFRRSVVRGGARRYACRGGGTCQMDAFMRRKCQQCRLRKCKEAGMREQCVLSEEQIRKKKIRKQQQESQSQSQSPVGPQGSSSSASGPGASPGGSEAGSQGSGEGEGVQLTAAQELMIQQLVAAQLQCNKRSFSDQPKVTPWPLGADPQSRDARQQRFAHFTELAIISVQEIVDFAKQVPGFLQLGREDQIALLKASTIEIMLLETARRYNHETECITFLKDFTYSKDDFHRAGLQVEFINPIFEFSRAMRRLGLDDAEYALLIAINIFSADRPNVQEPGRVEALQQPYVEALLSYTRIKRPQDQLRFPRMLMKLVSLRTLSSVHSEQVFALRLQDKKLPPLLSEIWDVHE

Test [6] deals with Hepatocyte nuclear factor 4-alpha (Homo sapiens) (UniProt P41235). Kind of test: ATG_HNF4a_TRANS: Attagene TRANS-FACTORIAL HepG2 Assay for human Hepatocyte Nuclear Factor 4 alpha (HNF4a) (AID 2282982; active means hit-call score of the fitted dose curve at least 0.9, where 1 is the maximum). Particulars: HepG2 HNF4a transactivation reporter, mRNA readout. The gist of the method:
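Using HepG2 liver cells transfected with GAL4-UAS reporter units, chemical-induced mRNA increases were assessed after 24 hours. Fluorescent RT-PCR fragments were separated by capillary electrophoresis and compared with DMSO negative controls.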

Test [7] can be described thus: ATG_M_06_TRANS: Attagene TRANS-FACTORIAL HepG2 Assay for M06 Transcription Factor (Internal Marker) (AID 2282983; active means hit-call score of the fitted dose curve at least 0.9, where 1 is the maximum;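 further: reporter transcript level by RT-PCR then capillary electrophoresis fluorescence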). As to conditions: HepG2 Attagene TRANS M06 internal marker reporter. The gist of the method: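 Background control endpoint: reporter mRNA from transiently transfected HepG2 after 24 h dosing, detected by RT-PCR with capillary electrophoresis fluorescence. Analysed for gain versus DMSO.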

The target in test [8] is Transcriptional activator Myb (Homo sapiens) (UniProt P10242). Kind of test: ATG_Myb_CIS: Attagene CIS-FACTORIAL HepG2 Assay for human Myeloblastosis (Myb) Proto-Oncogene Transcription Factor (AID 2282986). As to conditions: HepG2 Attagene CIS-FACTORIAL Myb reporter transcription; actives raise or lower the signal. The method in brief: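 Reporter mRNA is quantified by RT-PCR and capillary electrophoresis 24 h after dosing HepG2 cells transfected with cis-regulated reporter units, which track endogenous transcription factor activity. Gain and loss of signal are fitted versus DMSO baseline.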

In test [9] the target is Nuclear respiratory factor 1 (Homo sapiens) (UniProt Q16656). The experiment in a line: ATG_NRF1_CIS: Attagene CIS-FACTORIAL HepG2 Assay for human Nuclear Respiratory Factor 1 (NRF1) Orphan Gene (AID 2282987). Particulars: HepG2 NRF1 cis-element reporter, Attagene multiplex; actives raise or lower the signal. The method in brief: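 Endogenous NRF1-driven reporter transcription in transfected HepG2 cells after 24 h treatment. Readout: RT-PCR products, 6-FAM labelled and resolved by capillary electrophoresis; changes fitted both directions relative to DMSO.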
Chain of Nuclear respiratory factor 1 (Homo sapiens) (Q16656 whole entry, looked up): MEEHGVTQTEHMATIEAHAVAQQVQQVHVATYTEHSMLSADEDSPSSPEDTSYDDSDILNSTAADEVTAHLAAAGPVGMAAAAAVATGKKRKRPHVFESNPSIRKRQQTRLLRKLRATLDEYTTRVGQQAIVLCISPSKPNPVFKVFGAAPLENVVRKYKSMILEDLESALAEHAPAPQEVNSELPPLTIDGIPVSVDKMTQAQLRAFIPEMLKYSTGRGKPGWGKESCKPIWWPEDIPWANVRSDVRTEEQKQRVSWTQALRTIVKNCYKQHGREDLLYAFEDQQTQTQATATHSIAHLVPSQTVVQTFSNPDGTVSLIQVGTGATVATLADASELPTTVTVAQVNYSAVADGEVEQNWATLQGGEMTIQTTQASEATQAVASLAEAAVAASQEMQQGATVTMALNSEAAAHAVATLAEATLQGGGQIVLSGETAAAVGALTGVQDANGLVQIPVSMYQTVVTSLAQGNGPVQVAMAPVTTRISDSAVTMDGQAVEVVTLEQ

Test [10] in a line: ATG_NFI_CIS: Attagene CIS-FACTORIAL HepG2 Assay for human Nuclear Factor I (NFI) (AID 2282989). Particulars: HepG2 cis-regulatory reporter, NFI response element transcription; actives raise or lower the signal. The gist of the method:
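Cells: human liver HepG2, transiently transfected with promoter-regulated reporter transcription units. Exposure 24 h. Detection: fluorescent RT-PCR products separated by capillary electrophoresis, normalised to DMSO negative control.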

Test [11] concerns the target Myc proto-oncogene protein (Homo sapiens) (UniProt P01106). The experiment in a line: ATG_Myc_CIS: Attagene CIS-FACTORIAL HepG2 Assay for human Myelocytomatosis (Myc) Proto-Oncogene Transcription Factor (AID 2282990). Particulars: HepG2, Attagene cis-reporter transcription factor activity; actives raise or lower the signal. The gist of the method:
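HepG2 cells transiently transfected with multiple cis-promoter-driven reporter transcription units, so endogenous TF activity is read. After 24 h compound exposure, reporter mRNA was quantified by RT-PCR, 6-FAM labelling, HpaI digestion and capillary electrophoresis; bidirectional fit versus DMSO.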

The nature of test [12]: ATG_M_32_TRANS: Attagene TRANS-FACTORIAL HepG2 Assay for M32 Transcription Factor (Internal Marker) (AID 2282984; active means hit-call score of the fitted dose curve at least 0.9, where 1 is the maximum;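 further: transcript level of a background control reporter unit measured by RT-PCR and capillary electrophoresis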). As to conditions: HepG2 Attagene TRANS M32 internal marker reporter. The method in brief: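 Fluorescence-detected mRNA induction, HepG2 liver cells, 24 h after dosing. Multiple GAL4-UAS reporter units introduced by transient transfection; background-control endpoint analysed for gain of signal against DMSO.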

Test [13] addresses Nuclear receptor subfamily 4 group A member 2 (Homo sapiens) (UniProt P43354). Kind of test: ATG_NURR1_TRANS: Attagene TRANS-FACTORIAL HepG2 Assay for human Nuclear Receptor Related Protein 1 (NURR1) (AID 2282985; active means hit-call score of the fitted dose curve at least 0.9, where 1 is the maximum). As to conditions: HepG2 Attagene TRANS reporter, mRNA readout. The gist of the method: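 Chimeric NR-Gal4 proteins were expressed in human HepG2 cells bearing GAL4-UAS reporter units, and induced reporter mRNA was quantified 24 h post-dosing by RT-PCR and capillary electrophoresis.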

Test [14] in a line: ATG_M_19_TRANS: Attagene TRANS-FACTORIAL HepG2 Assay for M19 Transcription Factor (Internal Marker) (AID 2282974; active means hit-call score of the fitted dose curve at least 0.9, where 1 is the maximum). Particulars: HepG2 Attagene TRANS-FACTORIAL M19 internal marker reporter. The method in brief: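 Background-control readout: after 24 h chemical exposure of transfected HepG2 carrying GAL4-driven reporter units, RNA was reverse-transcribed, amplified, fluorescently labeled and sized by capillary electrophoresis; gain-of-signal fit against DMSO.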

Test [15] addresses Bile acid receptor (Homo sapiens) (UniProt Q96RI1). The experiment in a line: ATG_FXR_TRANS: Attagene TRANS-FACTORIAL HepG2 Assay for Farnesoid X Receptor (FXR) (AID 2282979; active means hit-call score of the fitted dose curve at least 0.9, where 1 is the maximum;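 further: hits raise reporter mRNA above DMSO so AC50 marks FXR activation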). Particulars: HepG2 Attagene TRANS FXR-GAL4 reporter transcription. The gist of the method:
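Transient transfection of HepG2 with multiplexed GAL4-UAS reporter units; exogenous FXR-GAL4 chimera. Dose 24 h → TriZol RNA → oligo(dT) RT → PCR, 6-FAM primer extension, HpaI cut → CE. Gain vs DMSO.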

Test [16] has as its target Estrogen-related receptor gamma (Homo sapiens) (UniProt P62508). The experiment in a line: ATG_ERRg_TRANS: Attagene TRANS-FACTORIAL HepG2 Assay for human Estrogen-Related Receptor gamma (ERRg) (AID 2282977; active means hit-call score of the fitted dose curve at least 0.9, where 1 is the maximum;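 further: hits increase reporter signal over DMSO so potencies reflect activators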). Particulars: HepG2 Attagene TRANS reporter, ERRg transactivation. The gist of the method: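 Readout: fluorescent reporter-mRNA fragments resolved by capillary electrophoresis after RT-PCR and HpaI cut. Cells: transiently transfected HepG2 carrying GAL4-UAS reporters driven by exogenous NR-Gal4 chimeras, dosed 24 h. Activity fitted upward relative to DMSO baseline.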

Inconclusive results are not listed. Calls of active or inactive are those of the source. How the source made its calls, unless noted: active means hit-call score of the fitted dose curve at least 0.9, where 1 is the maximum; inactive means score below 0.9.

By AC50 is commonly meant the concentration giving half of the maximal activity seen.

Chain of Nuclear receptor subfamily 4 group A member 2 (Homo sapiens) (P43354 whole entry, looked up, the tested form may be a part): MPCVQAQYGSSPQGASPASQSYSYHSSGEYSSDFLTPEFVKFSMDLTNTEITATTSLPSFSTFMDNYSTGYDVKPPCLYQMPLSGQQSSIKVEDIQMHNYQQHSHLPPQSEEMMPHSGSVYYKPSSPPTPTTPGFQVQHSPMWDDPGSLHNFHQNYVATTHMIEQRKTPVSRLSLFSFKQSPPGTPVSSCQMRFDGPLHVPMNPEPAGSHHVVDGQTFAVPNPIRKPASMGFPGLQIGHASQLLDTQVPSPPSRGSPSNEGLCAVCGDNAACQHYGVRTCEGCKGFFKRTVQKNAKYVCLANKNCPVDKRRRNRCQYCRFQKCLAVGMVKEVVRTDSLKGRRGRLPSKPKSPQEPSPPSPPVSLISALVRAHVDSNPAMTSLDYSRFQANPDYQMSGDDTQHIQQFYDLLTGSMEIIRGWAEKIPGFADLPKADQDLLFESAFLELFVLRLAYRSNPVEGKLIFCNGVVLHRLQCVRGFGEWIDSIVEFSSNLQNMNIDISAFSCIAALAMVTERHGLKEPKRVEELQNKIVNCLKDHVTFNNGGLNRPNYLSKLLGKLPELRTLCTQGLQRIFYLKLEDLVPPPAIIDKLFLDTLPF
Chain of Bile acid receptor (Homo sapiens) (Q96RI1 whole entry, looked up, the tested form may be a part): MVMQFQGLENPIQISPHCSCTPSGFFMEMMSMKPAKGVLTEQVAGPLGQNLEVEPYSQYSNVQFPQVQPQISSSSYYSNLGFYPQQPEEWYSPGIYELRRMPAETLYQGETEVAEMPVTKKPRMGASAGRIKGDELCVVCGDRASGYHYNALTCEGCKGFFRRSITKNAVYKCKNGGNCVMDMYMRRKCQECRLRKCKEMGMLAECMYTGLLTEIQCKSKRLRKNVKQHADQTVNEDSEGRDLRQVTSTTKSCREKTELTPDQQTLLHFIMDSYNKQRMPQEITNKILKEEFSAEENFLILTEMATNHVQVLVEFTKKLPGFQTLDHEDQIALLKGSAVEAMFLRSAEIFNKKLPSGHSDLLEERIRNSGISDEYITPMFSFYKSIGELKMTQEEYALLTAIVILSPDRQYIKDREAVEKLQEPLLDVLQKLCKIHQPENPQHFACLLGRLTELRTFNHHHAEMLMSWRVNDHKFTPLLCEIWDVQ
Chain of Myc proto-oncogene protein (Homo sapiens) (P01106 whole entry, looked up): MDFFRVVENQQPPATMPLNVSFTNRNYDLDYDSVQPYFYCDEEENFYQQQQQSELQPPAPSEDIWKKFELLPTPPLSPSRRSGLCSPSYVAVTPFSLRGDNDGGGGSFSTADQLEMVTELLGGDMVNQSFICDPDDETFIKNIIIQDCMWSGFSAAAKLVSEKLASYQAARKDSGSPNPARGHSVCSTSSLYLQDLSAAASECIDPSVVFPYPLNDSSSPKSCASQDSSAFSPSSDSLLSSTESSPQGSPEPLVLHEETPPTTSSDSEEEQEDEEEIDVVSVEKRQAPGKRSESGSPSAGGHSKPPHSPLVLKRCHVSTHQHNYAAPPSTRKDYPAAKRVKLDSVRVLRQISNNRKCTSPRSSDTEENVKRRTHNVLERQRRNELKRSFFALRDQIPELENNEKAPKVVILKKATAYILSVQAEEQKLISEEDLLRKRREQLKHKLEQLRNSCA
Chain of Hepatocyte nuclear factor 4-alpha (Homo sapiens) (P41235 whole entry, looked up, the tested form may be a part): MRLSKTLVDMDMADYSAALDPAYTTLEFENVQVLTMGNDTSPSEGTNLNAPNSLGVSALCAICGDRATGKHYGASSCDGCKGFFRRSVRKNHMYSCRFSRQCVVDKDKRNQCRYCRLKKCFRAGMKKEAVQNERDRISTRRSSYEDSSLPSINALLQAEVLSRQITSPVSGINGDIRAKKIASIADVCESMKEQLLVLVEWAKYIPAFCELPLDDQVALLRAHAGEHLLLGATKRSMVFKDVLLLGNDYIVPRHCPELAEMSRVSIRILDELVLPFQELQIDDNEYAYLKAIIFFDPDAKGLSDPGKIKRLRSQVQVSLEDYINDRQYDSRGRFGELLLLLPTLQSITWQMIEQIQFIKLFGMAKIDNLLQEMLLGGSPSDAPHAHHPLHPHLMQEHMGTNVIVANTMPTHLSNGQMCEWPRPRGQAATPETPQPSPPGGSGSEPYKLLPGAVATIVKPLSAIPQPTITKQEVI
Chain of X-box-binding protein 1 (Homo sapiens) (P17861 whole entry, looked up): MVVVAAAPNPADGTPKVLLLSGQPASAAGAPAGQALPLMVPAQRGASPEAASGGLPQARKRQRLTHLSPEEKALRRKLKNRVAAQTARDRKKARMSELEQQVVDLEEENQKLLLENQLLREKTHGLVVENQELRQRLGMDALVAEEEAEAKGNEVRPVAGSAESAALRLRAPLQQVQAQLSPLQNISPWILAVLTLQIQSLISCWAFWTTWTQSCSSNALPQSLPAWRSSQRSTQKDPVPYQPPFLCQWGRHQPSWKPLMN
Chain of Oxysterols receptor LXR-alpha (Homo sapiens) (Q13133 whole entry, looked up, the tested form may be a part): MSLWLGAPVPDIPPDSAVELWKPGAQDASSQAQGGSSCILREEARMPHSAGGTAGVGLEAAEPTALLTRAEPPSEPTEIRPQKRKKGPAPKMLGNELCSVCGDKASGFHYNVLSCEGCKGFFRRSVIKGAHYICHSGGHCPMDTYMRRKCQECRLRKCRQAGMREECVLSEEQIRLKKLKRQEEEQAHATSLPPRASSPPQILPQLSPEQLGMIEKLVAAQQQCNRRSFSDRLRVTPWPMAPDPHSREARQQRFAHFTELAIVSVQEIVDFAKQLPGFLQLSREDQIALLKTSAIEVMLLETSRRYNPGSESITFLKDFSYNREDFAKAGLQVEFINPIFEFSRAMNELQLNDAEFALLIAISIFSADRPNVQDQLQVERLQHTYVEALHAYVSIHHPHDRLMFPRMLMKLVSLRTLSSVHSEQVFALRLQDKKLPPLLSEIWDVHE
Chain of Estrogen-related receptor gamma (Homo sapiens) (P62508 whole entry, looked up, the tested form may be a part): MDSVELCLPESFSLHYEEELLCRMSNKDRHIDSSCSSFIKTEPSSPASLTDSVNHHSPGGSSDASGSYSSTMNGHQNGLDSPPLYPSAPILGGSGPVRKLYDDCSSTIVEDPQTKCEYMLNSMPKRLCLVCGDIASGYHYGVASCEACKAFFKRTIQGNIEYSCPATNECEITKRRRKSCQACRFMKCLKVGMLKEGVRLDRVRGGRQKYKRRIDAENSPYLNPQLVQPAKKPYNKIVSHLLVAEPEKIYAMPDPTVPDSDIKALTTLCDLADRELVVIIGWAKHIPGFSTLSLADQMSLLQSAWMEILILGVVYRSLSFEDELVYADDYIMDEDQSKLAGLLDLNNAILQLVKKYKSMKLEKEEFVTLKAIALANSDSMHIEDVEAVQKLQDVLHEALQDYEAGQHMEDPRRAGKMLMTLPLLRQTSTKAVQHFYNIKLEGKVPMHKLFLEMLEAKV

Regarding `N#CS`, the molecule was called inactive in test [1], in [2], in test [3], in test [4], in [5] and in [6]. In addition, the call in test [7], in [8], in test [9], in test [10] and in test [11] was inactive.
`CCN(CC)C(=O)C(Cl)=C(C)OP(=O)(OC)OC`: the molecule was called inactive in test [1], in test [3], in test [5], in test [6], in [7] and in test [12]. The molecule was called inactive in [13], in [8], in test [9], in [10] and in test [11].
For `CCCCCCCCCCCCCCC(Br)C(=O)O` (stereo not drawn), the half-maximal activity concentration (AC50) in [1] is 152 µM (active); in test [13], 26.4 µM (active); in test [8], 163 µM (active); in [9] it was 168 µM (active). The result in test [14], in [2], in test [3], in [15], in [12] and in [10] was inactive. In addition, the molecule was classed as inactive in [11].
For the molecule `CNC(=O)CSP(=O)(OC)OC`, the outcome in test [1], in test [14], in [3], in [15], in test [5] and in [7] was inactive. Besides, the call in test [12], in test [13], in test [8], in test [10] and in test [11] was inactive.
Turning to `Cc1cccc(C)c1NC(=O)CN1CCCC1=O`, the molecule was classed as inactive in test [1], in test [15], in test [4], in test [7], in test [8] and in test [9]. In addition, the outcome in test [10] and in test [11] was inactive.
Turning to `O=C(O)CC(O)(CC(=O)O)C(=O)O`, the result in test [1], in test [14], in test [4], in test [5], in [6] and in test [7] was inactive. The molecule was classed as inactive in test [8], in test [9], in test [10] and in [11]. For the same molecule, in test [13], the AC50 was 6.74 µM (active).
Turning to `ClCc1ccccc1Cl`, the concentration at half-maximal activity (AC50) in test [1] was 100 µM (active). Moreover, the result in test [14], in [16], in test [12], in test [13], in test [8] and in test [9] was inactive. The call in test [10] and in test [11] was inactive.
As to `COc1ccc(N)cc1`, the molecule was called inactive in [1], in test [14], in test [2], in [3], in test [4] and in test [5]. For the same molecule, the outcome in test [12], in [13], in [8], in [9], in [10] and in test [11] was inactive.
Take `OCCN(CCO)CCO`: the molecule was classed as inactive in [1], in test [2], in test [4], in test [5], in test [8] and in test [9]. Further, the result in test [10] and in test [11] was inactive.
For `O=[N+]([O-])c1ccc(Cl)c([N+](=O)[O-])c1`, the result in test [1], in test [14], in test [3], in test [4], in test [12] and in test [13] was inactive. Further, the outcome in [8], in test [9] and in [10] was inactive. Moreover, the AC50 in [11] is 3.71 µM (active).
Turning to `NNCCO`, the molecule was called inactive in test [1], in [14], in [16], in test [15], in test [5] and in test [6]. Also, the call in test [8], in test [9], in [10] and in [11] was inactive.
`O=C(CBr)c1ccc(O)cc1`: the outcome in test [1], in test [14], in test [16], in test [5], in test [8] and in test [10] was inactive. In test [11], the molecule was classed as inactive.
For the molecule `Cc1cc(SCc2sc(-c3ccc(C(F)(F)F)c(F)c3)nc2C)ccc1OCC(=O)O`, the AC50 is 25.2 µM (active) in [1] and 27.1 µM (active) in [15]. Further, the molecule was called inactive in test [14], in test [3], in test [5], in [8], in test [9] and in test [10]. In addition, the result in test [11] was inactive.
